# Source: the supplement of paper PMC10077471
# In all, about 1,900 compounds were measured (“excess over highest single agent (ExcessHSA) synergy score, 6x6 matrix”: median about -83, lowest 2% from about -370 on). The sample as a whole holds a higher share of the lowest values than the screen did.
# Tested on: NCI-H446
# Test: excess over highest single agent (ExcessHSA) synergy score, 6x6 matrix; higher = less synergy (more negative = stronger synergy)
# Details: 72 h; CellTiter-Glo viability
row,SMILES,excess over highest single agent
1,Cc1nc(N)ncc1-c1nc(N2CCOCC2)c2sc(C(C)(C)O)cc2n1 + Cc1sc2c(c1C)C(c1ccc(Cl)cc1)=N[C@@H](CC(=O)OC(C)(C)C)c1nnc(C)n1-2 [NCGC00250412-19],-337
2,COc1cccc2c1C(=O)c1c(O)c3c(c(O)c1C2=O)C[C@@](O)(C(=O)CO)C[C@@H]3O[C@H]1C[C@H](N)[C@@H](O)[C@H](C)O1 + Cc1sc2c(c1C)C(c1ccc(Cl)cc1)=N[C@@H](CC(=O)OC(C)(C)C)c1nnc(C)n1-2 [NCGC00250412-19],-433
3,CC(C)C[C@H](NC(=O)[C@@H](O)[C@H](N)Cc1ccccc1)C(=O)O + Cc1sc2c(c1C)C(c1ccc(Cl)cc1)=N[C@@H](CC(=O)OC(C)(C)C)c1nnc(C)n1-2 [NCGC00250412-19],-74.5
4,CC(=O)O[C@H]1C(=O)[C@@]2(C)[C@H]([C@H](OC(=O)c3ccccc3)[C@]3(O)C[C@H](OC(=O)[C@H](O)[C@@H](NC(=O)c4ccccc4)c4ccccc4)C(C)=C1C3(C)C)[C@]1(OC(C)=O)CO[C@@H]1C[C@@H]2O + Cc1sc2c(c1C)C(c1ccc(Cl)cc1)=N[C@@H](CC(=O)OC(C)(C)C)c1nnc(C)n1-2 [NCGC00250412-19],-144
5,COc1ccc(Nc2cc(-c3cnc(N)nc3)nc(N3CCOCC3)n2)cn1 + Cc1sc2c(c1C)C(c1ccc(Cl)cc1)=N[C@@H](CC(=O)OC(C)(C)C)c1nnc(C)n1-2 [NCGC00250412-19],3.49
6,CN(C)CCN(C)C(=O)c1ccc(NC(=O)Nc2ccc(-c3nc(N4CCOCC4)c4ccn(CC(F)(F)F)c4n3)cc2)cc1 + Cc1sc2c(c1C)C(c1ccc(Cl)cc1)=N[C@@H](CC(=O)OC(C)(C)C)c1nnc(C)n1-2 [NCGC00250412-19],-272
7,CCOc1cc(/C=C2/C(=O)N(c3ccccc3)N=C2C)cc(Cl)c1OCC(=O)OC + Cc1sc2c(c1C)C(c1ccc(Cl)cc1)=N[C@@H](CC(=O)OC(C)(C)C)c1nnc(C)n1-2 [NCGC00250412-19],76.6
8,COC[C@H](NC(=O)c1cnc(C)s1)C(=O)N[C@@H](COC)C(=O)N[C@@H](Cc1ccccc1)C(=O)[C@@]1(C)CO1 + Cc1sc2c(c1C)C(c1ccc(Cl)cc1)=N[C@@H](CC(=O)OC(C)(C)C)c1nnc(C)n1-2 [NCGC00250412-19],-227
9,CO[C@H]1C(=O)[C@]2(C)[C@@H](OC)C[C@H]3OC[C@@]3(OC(C)=O)[C@H]2[C@H](OC(=O)c2ccccc2)[C@]2(O)C[C@H](OC(=O)[C@H](O)[C@@H](NC(=O)OC(C)(C)C)c3ccccc3)C(C)=C1C2(C)C + Cc1sc2c(c1C)C(c1ccc(Cl)cc1)=N[C@@H](CC(=O)OC(C)(C)C)c1nnc(C)n1-2 [NCGC00250412-19],-412
10,CC(=O)O[C@@]12CO[C@@H]1C[C@H](O)[C@@]1(C)C(=O)[C@H](O)C3=C(C)[C@@H](OC(=O)[C@H](O)[C@@H](NC(=O)OC(C)(C)C)c4ccccc4)C[C@@](O)([C@@H](OC(=O)c4ccccc4)[C@H]21)C3(C)C + Cc1sc2c(c1C)C(c1ccc(Cl)cc1)=N[C@@H](CC(=O)OC(C)(C)C)c1nnc(C)n1-2 [NCGC00250412-19],-135
11,C[N+](C)([O-])CCNc1ccc(NCC[N+](C)(C)[O-])c2c1C(=O)c1c(O)ccc(O)c1C2=O + Cc1sc2c(c1C)C(c1ccc(Cl)cc1)=N[C@@H](CC(=O)OC(C)(C)C)c1nnc(C)n1-2 [NCGC00250412-19],-286
12,COc1cccc2c1C(=O)c1c(O)c3c(c(O)c1C2=O)C[C@@](O)(C(C)=O)C[C@@H]3O[C@H]1C[C@H](N)[C@H](O)[C@H](C)O1 + Cc1sc2c(c1C)C(c1ccc(Cl)cc1)=N[C@@H](CC(=O)OC(C)(C)C)c1nnc(C)n1-2 [NCGC00250412-19],-304
13,Nc1ccc(C(=O)c2cc3c(ccc4ccccc43)[nH]2)cc1 + Cc1sc2c(c1C)C(c1ccc(Cl)cc1)=N[C@@H](CC(=O)OC(C)(C)C)c1nnc(C)n1-2 [NCGC00250412-19],-275
14,N=C1S/C(=C\c2ccc(-c3ccc4c(c3)C(=O)NC4=O)o2)C(=O)N1c1ccc(Br)cc1 + Cc1sc2c(c1C)C(c1ccc(Cl)cc1)=N[C@@H](CC(=O)OC(C)(C)C)c1nnc(C)n1-2 [NCGC00250412-19],122
15,COc1cccc2c1C(=O)c1c(O)c3c(c(O)c1C2=O)C[C@@](O)(C(=O)CO)C[C@@H]3O[C@H]1C[C@H](N)[C@H](O)[C@H](C)O1 + Cc1sc2c(c1C)C(c1ccc(Cl)cc1)=N[C@@H](CC(=O)OC(C)(C)C)c1nnc(C)n1-2 [NCGC00250412-19],-176
16,Cc1c(CCOc2ccc(C(=O)O)cc2)c2cc(Cl)ccc2n1C(c1ccccc1)c1ccccc1 + Cc1sc2c(c1C)C(c1ccc(Cl)cc1)=N[C@@H](CC(=O)OC(C)(C)C)c1nnc(C)n1-2 [NCGC00250412-19],-12
17,CC(C)=CC[C@@H](O)C1=CC(=O)c2c(O)ccc(O)c2C1=O + Cc1sc2c(c1C)C(c1ccc(Cl)cc1)=N[C@@H](CC(=O)OC(C)(C)C)c1nnc(C)n1-2 [NCGC00250412-19],-344
18,Clc1ccc(-c2nc3sccn3c2C=NOCc2ccc(Cl)c(Cl)c2)cc1 + Cc1sc2c(c1C)C(c1ccc(Cl)cc1)=N[C@@H](CC(=O)OC(C)(C)C)c1nnc(C)n1-2 [NCGC00250412-19],-98.8
19,CS(=O)(=O)N1CCc2c(-c3cnc(N)nc3)nc(N3CCOCC3)nc21 + Cc1sc2c(c1C)C(c1ccc(Cl)cc1)=N[C@@H](CC(=O)OC(C)(C)C)c1nnc(C)n1-2 [NCGC00250412-19],-391
20,CC(C)C[C@H](NC(=O)[C@H](CCc1ccccc1)NC(=O)CN1CCOCC1)C(=O)N[C@@H](Cc1ccccc1)C(=O)N[C@@H](CC(C)C)C(=O)[C@@]1(C)CO1 + Cc1sc2c(c1C)C(c1ccc(Cl)cc1)=N[C@@H](CC(=O)OC(C)(C)C)c1nnc(C)n1-2 [NCGC00250412-19],-521
21,CN(C)c1ccc(C(=O)NCCCCCCC(=O)NO)cc1 + Cc1sc2c(c1C)C(c1ccc(Cl)cc1)=N[C@@H](CC(=O)OC(C)(C)C)c1nnc(C)n1-2 [NCGC00250412-19],-250
